A selection: hits, their analogues and other compounds. The true share with any hit is near 1.1%.
OPRM1-OPRD1 ag – OPRM1-OPRD1 heterodimerization agonism; P35372+P41143; cells, luminescence; activation, % at 9.3 µM; 340,000 compounds, 0.3% hits; AID 504326; in the data active means activation above about 18%;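 further: 0% = vehicle-treated cells and 100% = reference agonist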
Target sequence (P35372 whole entry, looked up): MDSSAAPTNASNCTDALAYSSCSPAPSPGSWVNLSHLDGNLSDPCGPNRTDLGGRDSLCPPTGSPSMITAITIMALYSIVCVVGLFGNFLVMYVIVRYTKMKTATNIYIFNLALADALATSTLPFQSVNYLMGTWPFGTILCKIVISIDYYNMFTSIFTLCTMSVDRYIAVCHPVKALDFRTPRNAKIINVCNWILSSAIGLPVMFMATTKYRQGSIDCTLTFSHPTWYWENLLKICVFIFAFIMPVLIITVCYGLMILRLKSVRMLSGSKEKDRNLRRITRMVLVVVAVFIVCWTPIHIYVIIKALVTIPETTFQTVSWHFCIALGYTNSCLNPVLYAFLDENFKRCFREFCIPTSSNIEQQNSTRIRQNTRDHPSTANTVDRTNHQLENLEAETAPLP
Target sequence (P41143 whole entry, looked up): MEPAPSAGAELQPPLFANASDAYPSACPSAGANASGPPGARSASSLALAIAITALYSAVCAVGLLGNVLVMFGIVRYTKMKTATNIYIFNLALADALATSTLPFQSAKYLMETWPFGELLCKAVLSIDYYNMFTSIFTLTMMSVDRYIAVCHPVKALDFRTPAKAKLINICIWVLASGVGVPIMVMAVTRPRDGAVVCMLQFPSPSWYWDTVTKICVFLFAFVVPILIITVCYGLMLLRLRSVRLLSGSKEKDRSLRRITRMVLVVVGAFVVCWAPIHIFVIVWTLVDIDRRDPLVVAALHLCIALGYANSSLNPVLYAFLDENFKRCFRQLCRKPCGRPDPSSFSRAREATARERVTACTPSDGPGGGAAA
HTR5A ag ctr – counter-screen for OPRM1-OPRD1 agonists: human HTR5A agonism; 340,000 compounds, 0.61% hits; HTR5A agonist assay, luminescence, cell-based; AID 504692; activation, % at 9.3 µM; P47898; in the data active means activation mostly above about 9.5%, no sharp cut-off; inactive means mostly below about 7.6%;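 further: 0% = cells with vehicle only and 100% = reference agonist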
HTR5A inv ag – counter-screen for OPRM1-OPRD1 inverse agonists: human HTR5A inverse agonism | P47898 | HTR5A cell line, luminescence | inhibition, % at 9.3 µM | 340,000 compounds, 0.083% hits | AID 504634; in the data active means inhibition mostly above about 23%, no sharp cut-off; inactive means mostly below about 18%;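 further: 0% = cells with DMSO and 100% = no-cell wells with DMSO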
OPRM1-OPRD1 inv – inverse agonists of human mu-delta opioid receptor heterodimerization. cell-based MOR-DOR heterodimer luminescence, inverse agonism. inhibition, % at 9.3 µM. P35372+P41143. 340,000 compounds, 0.21% hits. AID 504357; in the data active means inhibition above about 22%, passing the limit was not always enough;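 further: 0% = cells with DMSO and 100% = wells without cells with DMSO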
MOR-DOR inv conf – OPRM1-OPRD1 heterodimer inverse agonism, confirmation | inhibition, % at 9.3 µM | cells expressing OPRM1/OPRD1 heterodimer, luminescence | shares compounds with OPRM1-OPRD1 inv | 580 compounds, 20% hits; in the data active means inhibition above about 32%;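 further: 0% = cells with DMSO and 100% = wells lacking cells with DMSO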
HTR5A inv count – counter-screen for OPRM1-OPRD1 inverse agonists: human HTR5A inverse agonism. shares compounds with OPRM1-OPRD1 inv. HTR5A-expressing cells, luminescence. inhibition, % at 9.3 µM. 580 tested, under 10 active. AID 504914; call rule not given here;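 further: 0% = cells with DMSO and 100% = no-cell wells with DMSO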
Numbers without * were called inactive; i = inactive; nt = no result given.

SMILES | OPRM1-OPRD1 ag | HTR5A ag ctr | HTR5A inv ag | OPRM1-OPRD1 inv | MOR-DOR inv conf | HTR5A inv count
COc1cccc(C2C=C(c3ccc(Br)s3)Nc3ncnn32)c1OC (stereo unspecified) | -3 | 2 | 16 | 18 | nt | nt
O=C(NCc1ccccn1)c1ccc(Cn2c(=S)[nH]c3ccc(Br)cc3c2=O)cc1 | 0 | 4 | -10 | 2 | nt | nt
CCOC(=O)c1c(N)sc(N)c1C(=O)OCC | -10 | 8 | 12 | 51* | i | -4
Cc1ccccc1Nc1nc(N)nc(C)c1Br | -1 | 2 | -7 | 7 | nt | nt
O=C(CC1(O)C(=O)Nc2ccccc21)c1ccc(-n2cnnn2)cc1 (stereo unspecified) | -9 | -4 | 15 | 40* | 33* | -1
Cc1nn(CCC(=O)NNC(=S)NCC(C)C)c(C)c1Br | -15 | -11 | 37 | 75* | -33 | -10
O/C(=C\c1ccc2ccccc2n1)c1ccncc1 | -2 | 0 | -9 | 14 | nt | nt
Cc1ccc2c(c1)C(=O)C(=O)N2CCOc1ccccc1 | -8 | -2 | 5 | 38* | -6 | -1
Cc1ccc(N(C(=O)c2csnn2)C(C(=O)NC2CCCCC2)c2ccccn2)cc1C (stereo unspecified) | -2 | -3 | 11 | 14 | nt | nt
COc1ccc([C@H]2CC(=O)C=C(c3ccc(Oc4ccccc4)cc3)C2)cc1OC | 4 | 6 | 3 | -24 | nt | nt
O=S(=O)(c1ccc(F)cc1)N1CCN(CC2CC3C=CC2C3)CC1 (stereo unspecified) | 2 | 5 | -12 | -10 | nt | nt
Cc1cccc(C)c1N(CC(=O)NCc1ccc(F)cc1)C(=O)c1csnn1 | 2 | 1 | -2 | -11 | nt | nt
CSc1ncccc1C(=O)OCC(=O)N1CC(=O)Nc2ccccc21 | -2 | -1 | 2 | 7 | nt | nt
CC1CCCN(c2ccc(/C=C(\C#N)c3nn(-c4ccccc4)c(N)c3C#N)cc2[N+](=O)[O-])C1 (stereo unspecified) | -5 | -2 | -1 | 29* | -256 | -29
COc1ccc2c(c1)CC/C(=C/c1ccncc1)C2=O | 0 | -3 | -23 | 2 | nt | nt
Cc1cccc(/C=N\N=C\c2cccc(C)c2)c1 | 2 | 5 | -7 | -9 | nt | nt
Cc1cc(C)n2nc(SCC(=O)Nc3ccc(F)c(F)c3F)nc2n1 | -2 | 2 | -5 | 10 | nt | nt
Cc1ccc(N(C)C(=O)CCS(=O)(=O)c2ccc3c(c2)oc(=O)n3C)cc1 | -3 | -1 | 8 | 15 | nt | nt
Cc1ccc(N=C2C(=O)Nc3c(C)cccc32)cc1 | -11 | -4 | 14 | 55* | 32* | 9
O=S(=O)(NNc1cccc(Cl)n1)c1ccc(Cl)cc1 | -20 | -6 | 14 | 80* | 50* | 6
O=C(Nc1ccc(Br)cc1)N1CCCCCCC1 | -6 | 2 | 6 | 33* | -68 | -18
O=C1C=C(O)C(n2cncn2)C(c2ccc(F)cc2)C1 (stereo unspecified) | 1 | -5 | 14 | -4 | nt | nt
COc1ccc2c(=O)c(-c3cnn(-c4ccccc4)c3)c(C)oc2c1 | 1 | 3 | -16 | -8 | nt | nt
CCN1CCCC1CNCc1cc(OC)c(OC)c(OC)c1 (stereo unspecified) | 0 | 7 | -53 | -1 | nt | nt
CCC(OC(=O)CN1C(=O)c2ccccc2C1=O)C(=O)NC1CCCC1 (stereo unspecified) | -1 | 2 | -6 | 7 | nt | nt
SMILES | OPRM1-OPRD1 ag | HTR5A ag ctr | HTR5A inv ag | OPRM1-OPRD1 inv | MOR-DOR inv conf | HTR5A inv count
O=C(Cc1ccccc1)NCC(=O)OCC(=O)c1cccc([N+](=O)[O-])c1 | -13 | -8 | 19 | 64* | 58* | 8
O=C1Cc2cccc3cccc1c23 | -5 | -3 | -8 | 30* | 12 | -17
CCCc1ccc(C(=O)NNc2cccc(C)c2)cc1 | -9 | -7 | 0 | 44* | 25 | 14
CCCCC(=O)NC(=S)Nc1ccccc1C(=O)Nc1ccccc1 | -6 | -2 | 10 | 30* | 8 | 2
CCOc1ccccc1NC(=S)N1C2CCC1CC(NC(=O)NC13CC4CC(CC(C4)C1)C3)C2 (stereo unspecified) | -1 | 2 | -9 | 6 | nt | nt
CN(C)S(=O)(=O)c1ccc(/C(O)=C2/C(=O)C(=O)N(Cc3cccnc3)C2c2cccs2)cc1 (stereo unspecified) | -8 | -4 | 10 | 40* | -162 | -18
COc1cccc(-n2nc(C#N)c(Cl)cc2=O)c1 | -5 | -5 | 14 | 28* | -2 | 17
[O-]/[N+](=C\c1ccccc1)[C@@H]1CCCC[C@@H]1/[N+]([O-])=C/c1ccccc1 | -9 | 4 | 3 | 37* | 18 | 4
CC1COC(=O)C(NNc2ccc(Cl)c(Cl)c2)=N1 (stereo unspecified) | -6 | 10 | -29 | 30* | 13 | 2
CCCCNC(=O)Cc1c(OC)ccc2cc(Br)ccc12 | -1 | 6 | 34 | 4 | nt | nt
Cc1cc(C(C)(C)C)ccc1OCCCCN1CCCC1 | -2 | -5 | 7 | 14 | nt | nt
C/C(=C\C(=S)Nc1ccccc1)Nc1ccccc1 | -6 | -10 | 14 | 31* | -22 | 2
CN(C)c1ccc(CC(=O)c2nc3ccccc3s2)cc1 | -3 | -3 | 7 | 24* | 7 | -18
COc1ccc(N(CC(=O)NCCSc2ccccn2)S(=O)(=O)c2ccccc2)cc1Cl | -2 | 4 | -3 | 12 | nt | nt
Cc1ccccc1NC(=O)Cc1nc(COC(=O)CCNS(=O)(=O)c2ccccc2)cs1 | -1 | 6 | -15 | 7 | nt | nt
CC1CC(C)CN(CCCNC(=O)c2ccc3c(c2)ncn3C2CCCC2)C1 (stereo unspecified) | -3 | -1 | 5 | 14 | nt | nt
Cc1ccc(NC2(C#N)C(=O)Nc3ccccc32)cc1C (stereo unspecified) | -12 | -5 | 14 | 56* | -244 | 0
COc1ccccc1CNC(=O)CN1C(=O)COc2ccc(S(=O)(=O)N3CCCCC3)cc21 | -2 | 0 | 1 | 13 | nt | nt
Cc1ccc(N=C2NC(=O)CS2)cc1C | -4 | -1 | 3 | 19 | nt | nt
COc1ccc(C(=O)Nc2ccc(OC)c([N+](=O)[O-])c2)cc1Br | -2 | 1 | 12 | 10 | nt | nt
CC1CCN(C(=O)C2CCN(S(=O)(=O)c3cc(Cl)ccc3Cl)CC2)CC1 | -2 | 5 | 2 | 10 | nt | nt
CC(=O)OCC1(C)CN(c2ccccc2)N(C(=O)c2ccc(F)cc2)C1=O (stereo unspecified) | -6 | 0 | 1 | 44* | 27 | -9
O=S(=O)(N/N=C1/CCCc2ccccc21)c1ccc(Br)cc1 | 6 | 3 | 8 | -35 | nt | nt
Cn1cccc1C(C#N)c1cccc(F)c1C#N (stereo unspecified) | -7 | -3 | 15 | 37* | 9 | 6
